Values joined by “and” are separate entries in the source; they are usually repeats but may differ in a detail not shown here. Equal entries are not always repeated. Records with an inconclusive call do not appear. Active and inactive are the calls of the source. Unless noted, calls follow the shape of the dose curve; as a rule, active = well fitted curve in the direction sought with a large enough effect; inconclusive = small, poorly fitted or top-dose-only effect, or another doubt; inactive = no such curve, though single readings can be large; an effect the other way counts as inactive or inconclusive.
Legend:
[1] = target: Mitogen-activated protein kinase 10 (Mus musculus) (UniProt Q61831); test: JNK3 AlphaScreen Assay (AID 530; active = well fitted curve in either direction with a large enough effect, not every such curve was filed as active;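 also: kinase came from lysate of stimulated human HepG2 cells; signal reports phosphorylation of biotinylated GST-cJun 1-79 at Ser73 with 10 µM ATP; % is scaled to controls: 0 for no effect and ±100 for the full control effect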)
How it was run: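 Pre-activated (IL-1β/TNFα) JNK3 in HepG2 lysates phosphorylates biotin-GST-cJun(1-79), 10 uM ATP; anti-phospho-cJun(Ser73) AlphaScreen read at room temperature, pH 7.6 Tris buffer. Compounds pre-incubated 15 min as titrations.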

[2] = Cell Viability - N2a (AID 540); conditions: N2a mouse neuroblastoma cell viability; activity change, negative = cytotoxicity: at 92.2 µM (top of the series);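 also: cells exposed to compound for 40 h at 37 °C; plate controls were DMSO alone for no effect and tamoxifen control for full effect; nearly all actives have a fitted effect of over 45% in size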
How it was run: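 Luminescent ATP signal (CellTiter-Glo, 20 min at room temperature) served as the viability read-out after N2a cells were treated with compounds for 40 hours at 37 °C. Concentration-response data were fitted to the Hill equation for AC50.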

[3] = Cell Viability - Renal Proximal Tubule (AID 545);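 also: 0% = DMSO only and -100% = 100 µM tamoxifen; nearly all actives have a fitted effect of over 40% in size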
How it was run: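 Viability taken as intracellular ATP (CellTiter-Glo luminescence) after 40 hr, 37 °C compound treatment of primary proximal tubule cells from rat kidney, 1000 cells/well; Hill-equation fits of qHTS concentration-response data gave AC50.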

[4] = Cellular Toxicity (caspase-3) SHSY5Y (AID 657)
How it was run: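 Luminescent Caspase-Glo 3/7 read-out, 1 hr room temperature, follows 16 hours of compound treatment of SH-SY5Y cells at 37 °C. Normalization: DMSO basal, 10 uM staurosporine as 100%; AC50 values from Hill-equation concentration-response fits.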

[5] = target: Cytochrome P450 3A4 (Homo sapiens) (UniProt P08684); test: qHTS Assay for Inhibitors and Substrates of Cytochrome P450 3A4 (AID 884); also: % is scaled to controls: 0 for no effect and ±100 for the full control effect; nearly all actives have a fitted effect of over 50% in size
How it was run: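 20 nM human CYP3A4 with 25 uM Luciferin-PPXE (at KM) in 200 mM KPO4, preincubated 10 min with compound; NADPH regeneration started a 60 min RT reaction. Luciferin detected by luminescence, normalized to 57 uM ketoconazole as full inhibition.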

[6] = MultiTox-Fluor Cytotoxicity Assay - LYMP1-002 - Dead Cells (AID 960); also: nearly all actives have a fitted effect of over 60% in size
How it was run: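 LYMP1-002 cells 2500/well; 5 hr 37 C pre-incubation; compound 16 hr 37 C; MultiTox-Fluor reagent 60 min RT; dead-cell fluor Ex/Em 485/520. Norm. to DMSO (0%) vs 15 uM tetraoctylammonium bromide (100%); Hill AC50.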

[7] = Cell Viability - LYMP2-023 (AID 975);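 also: cellular ATP measured by luciferase luminescence as viability proxy; cells exposed to compound for 24 hours at 37 °C; plate controls were DMSO only for no effect and 92 µM tetraoctylammonium bromide control for full effect; nearly all actives have a fitted effect of over 55% in size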
How it was run: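 2500 cells/well, 5 hr 37 C; cpd 24 hr 37 C; CellTiter-Glo, 30 min RT; luminescence. qHTS conc-response, Hill fit -> AC50. Pos ctrl tetraoctylammonium bromide.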

[8] = Cell Viability - LYMP1-002 - Assay at 24 hr (AID 993); also: % is scaled to controls: 0 for no effect and ±100 for the full control effect
How it was run: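 Cells plated 2500/well, 5 hr 37 C; compounds added, 24 hr 37 C; CellTiter-Glo added, 30 min RT; luminescence read. Tetraoctylammonium bromide positive control. Hill-equation AC50.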

[9] = target: Peroxisome proliferator-activated receptor gamma (Homo sapiens) (UniProt P37231); test: qHTS assay for small molecule agonists of peroxisome proliferator-activated receptor gamma signaling (AID 588536; active = well fitted curve in the direction sought with a large enough effect in the signal ratio, with a control signal flat, not every such curve was filed as active; the % refers to the signal ratio;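 also: 0% = DMSO basal wells and 100% = rosiglitazone at 2 µM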)
How it was run: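 PPAR-gamma-UAS-bla HEK293 cells in medium with 1% charcoal/dextran-treated FBS were exposed to compounds for 16 h at 37 C. Beta-lactamase activity was read with CCF4 substrate (405 nm excitation, 460/530 nm emission).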

[10] = target: Vitamin D3 receptor (Homo sapiens) (UniProt P11473); test: qHTS assay for small molecule antagonists of vitamin D receptor signaling (AID 588541; calls by dose curve;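 also: receptor activated by calcitriol during compound treatment; % is scaled to controls: 0 for no effect and ±100 for the full control effect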)
How it was run: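 VDR-UAS-bla HEK293T cells in 2% charcoal-stripped FBS were stimulated with 1-alpha,25-dihydroxyvitamin D3 (3 nM final) plus compound for 16 h at 37 C. The beta-lactamase CCF4 readout was normalized to 50 nM agonist and DMSO, and Hill fits gave IC50.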

[11] = target: Thyroid hormone receptor beta (Homo sapiens) (UniProt P10828); test: qHTS assay for small molecule antagonists of thyroid hormone receptor beta signaling (AID 588547; active = well fitted inhibition curve with a large enough effect in the signal ratio, with a control signal flat, not every such curve was filed as active; the % refers to the signal ratio;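 also: cells stimulated with 0.4 nM T3 agonist during compound exposure; % is scaled to controls: 0 for no effect and ±100 for the full control effect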); conditions: TR-UAS-bla HEK293, beta-lactamase ratio, antagonist mode, 18 h
How it was run: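 TR-UAS-bla GripTite HEK293 cells in 2% charcoal/dextran FBS medium; compounds 0.59 nM to 92 uM with T3 at 0.4nM final, 18 h at 37 C. Beta-lactamase read by CCF4 fluorescence (460/530 nm); Hill fits gave IC50 and efficacy.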

[12] = target: Voltage-gated inwardly rectifying potassium channel KCNH2 (Homo sapiens) (UniProt Q12809); test: qHTS Assay for Small Molecule Inhibitors of the Human hERG Channel Activity (AID 588834);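 also: lower thallium flux fluorescence means stronger hERG block; nearly all actives have a fitted effect of over 50% in size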; also: potency is read from the fitted curve at half-maximal effect
How it was run: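 Kinetic FDSS fluorescence; U2OS + hERG BacMam (~100 virus particles/cell); FluxOR Tl+ flux; ~10 min cpd; AC50 (Hill).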

[13] = qHTS assay for small molecule disruptors of the mitochondrial membrane potential - 1 hr assay (AID 651754; calls by dose curve; also: nearly all actives have a fitted effect of over 35% in size; also: potency is read from the fitted curve at half-maximal effect)
How it was run: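 HepG2, 2,000 cells/well, overnight attachment; cpd or DMSO 1 hr, 37C/5% CO2; Mito-MPS dye 30 min, 37C; fluorescence monomer (490/535) and aggregate (540/590).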

[14] = qHTS assay for small molecule disruptors of the mitochondrial membrane potential - 5 hr assay (AID 651755; calls by dose curve; also: % is scaled to controls: 0 for no effect and ±100 for the full control effect; nearly all actives have a fitted effect of over 40% in size)
How it was run: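 HepG2 cells (2,000/well), attached overnight, exposed to compound 5 hr at 37C, then Mito-MPS dye 30 min. Fluorescence read for monomers (490/535 nm) and aggregates (540/590 nm).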

[15] = target: Tumor necrosis factor (Homo sapiens) (UniProt P01375); test: qHTS assay to identify small molecules that stimulate Tumor Necrosis Factor-alpha (TNF-alpha) secretion (AID 651757; active = well fitted curve in the direction sought with a large enough effect in the signal ratio; the % refers to the signal ratio; also: 0% is about no effect)
How it was run: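 Read-out is HTRF, a TR-FRET sandwich of cryptate- and XL665-labeled anti-TNF-alpha antibodies detecting cytokine secreted by THP-1 cells. Cells had been incubated with test compounds at 37 C for 17 hrs beforehand.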

[16] = target: Nuclear receptor ROR-gamma (Homo sapiens) (UniProt P51449); test: qHTS assay for small molecule antagonists of the retinoid-related orphan receptor gamma (ROR-gamma) signaling pathway (AID 651802);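 also: CHO cells with doxycycline-induced ROR-gamma expression; luciferase reporter luminescence driven by ROR response element; % is scaled to controls: 0 for no effect and ±100 for the full control effect; nearly all actives have a fitted effect of over 60% in size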
How it was run: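 CHO, TET-inducible ROR + RORE-LUC reporter, 1536-well qHTS. Compound pinned, doxycycline added, 16hr 37C/5% CO2. ONE-Glo, 30 min RT, luminescence; signal drop scored as antagonism.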

[17] = qHTS assay for small molecule agonists of the antioxidant response element (ARE) signaling pathway measured by Nrf2-dependant transcriptional activity - cell viability counter screen (AID 720653; active = well fitted curve in the direction sought with a large enough effect in the repeat runs; an effect the other way counts as inactive or inconclusive; also: % is scaled to controls: 0 for no effect and ±100 for the full control effect); conditions: ARE-bla HepG2 viability, CellTiter-Glo ATP luminescence, 16 h; hits give low values
How it was run: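 ARE-bla HepG2 cells treated with compounds for 16 h at 37C; this counter screen measures viability as intracellular ATP by CellTiter-Glo luminescence after 30 min at room temperature.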

[18] = target: Nuclear receptor subfamily 1 group I member 2 (Rattus norvegicus) (UniProt Q9R1A7); test: qHTS assay for small molecule activators of the rat pregnane X receptor (rPXR) signaling pathway (AID 651751; call rule not given here; also: 0% is about no effect); conditions: rPXR reporter cells, luciferase (One-Glo), 24 h
[19] = qHTS assay for small molecule activators of the human pregnane X receptor (PXR) signaling pathway (AID 720659; call rule not given here; also: 0% is about no effect)
[20] = qHTS assay for cell viability of HEK293 cells (AID 743288); conditions: ATP luminescence (CellTiter-Glo), 18 h, hits give low values; also: % is scaled to controls: 0 for no effect and ±100 for the full control effect; nearly all actives have a fitted effect of over 50% in size
How it was run: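 Total intracellular ATP, measured with a luciferase-coupled reagent, indicates the number of viable HEK293 cells. Exposure to test chemicals lasts 18 h at 37 C in 1,536-well format at 2,000 cells/well.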

Sequence of Tumor necrosis factor (Homo sapiens) (P01375 whole entry, looked up): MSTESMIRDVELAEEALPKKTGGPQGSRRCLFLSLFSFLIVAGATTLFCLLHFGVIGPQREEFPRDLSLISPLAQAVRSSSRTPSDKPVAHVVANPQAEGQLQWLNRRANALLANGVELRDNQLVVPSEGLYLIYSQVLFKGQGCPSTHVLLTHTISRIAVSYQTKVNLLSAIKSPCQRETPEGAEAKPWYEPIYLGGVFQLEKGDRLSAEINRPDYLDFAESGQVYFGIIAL
Sequence of Cytochrome P450 3A4 (Homo sapiens) (P08684 whole entry, looked up): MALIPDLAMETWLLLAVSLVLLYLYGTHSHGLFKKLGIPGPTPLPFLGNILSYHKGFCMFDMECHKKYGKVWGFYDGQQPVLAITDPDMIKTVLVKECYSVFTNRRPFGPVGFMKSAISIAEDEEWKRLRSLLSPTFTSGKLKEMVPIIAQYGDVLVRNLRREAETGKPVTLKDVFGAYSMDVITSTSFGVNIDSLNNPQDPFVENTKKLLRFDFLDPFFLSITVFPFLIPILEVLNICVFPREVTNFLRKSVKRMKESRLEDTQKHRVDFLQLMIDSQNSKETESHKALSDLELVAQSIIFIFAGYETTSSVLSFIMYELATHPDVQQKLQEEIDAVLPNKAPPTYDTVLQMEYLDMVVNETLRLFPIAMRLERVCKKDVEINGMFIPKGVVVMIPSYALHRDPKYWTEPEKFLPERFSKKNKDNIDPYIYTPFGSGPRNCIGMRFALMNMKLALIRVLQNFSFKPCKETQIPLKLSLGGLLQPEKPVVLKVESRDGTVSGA
Sequence of Voltage-gated inwardly rectifying potassium channel KCNH2 (Homo sapiens) (Q12809 whole entry, looked up): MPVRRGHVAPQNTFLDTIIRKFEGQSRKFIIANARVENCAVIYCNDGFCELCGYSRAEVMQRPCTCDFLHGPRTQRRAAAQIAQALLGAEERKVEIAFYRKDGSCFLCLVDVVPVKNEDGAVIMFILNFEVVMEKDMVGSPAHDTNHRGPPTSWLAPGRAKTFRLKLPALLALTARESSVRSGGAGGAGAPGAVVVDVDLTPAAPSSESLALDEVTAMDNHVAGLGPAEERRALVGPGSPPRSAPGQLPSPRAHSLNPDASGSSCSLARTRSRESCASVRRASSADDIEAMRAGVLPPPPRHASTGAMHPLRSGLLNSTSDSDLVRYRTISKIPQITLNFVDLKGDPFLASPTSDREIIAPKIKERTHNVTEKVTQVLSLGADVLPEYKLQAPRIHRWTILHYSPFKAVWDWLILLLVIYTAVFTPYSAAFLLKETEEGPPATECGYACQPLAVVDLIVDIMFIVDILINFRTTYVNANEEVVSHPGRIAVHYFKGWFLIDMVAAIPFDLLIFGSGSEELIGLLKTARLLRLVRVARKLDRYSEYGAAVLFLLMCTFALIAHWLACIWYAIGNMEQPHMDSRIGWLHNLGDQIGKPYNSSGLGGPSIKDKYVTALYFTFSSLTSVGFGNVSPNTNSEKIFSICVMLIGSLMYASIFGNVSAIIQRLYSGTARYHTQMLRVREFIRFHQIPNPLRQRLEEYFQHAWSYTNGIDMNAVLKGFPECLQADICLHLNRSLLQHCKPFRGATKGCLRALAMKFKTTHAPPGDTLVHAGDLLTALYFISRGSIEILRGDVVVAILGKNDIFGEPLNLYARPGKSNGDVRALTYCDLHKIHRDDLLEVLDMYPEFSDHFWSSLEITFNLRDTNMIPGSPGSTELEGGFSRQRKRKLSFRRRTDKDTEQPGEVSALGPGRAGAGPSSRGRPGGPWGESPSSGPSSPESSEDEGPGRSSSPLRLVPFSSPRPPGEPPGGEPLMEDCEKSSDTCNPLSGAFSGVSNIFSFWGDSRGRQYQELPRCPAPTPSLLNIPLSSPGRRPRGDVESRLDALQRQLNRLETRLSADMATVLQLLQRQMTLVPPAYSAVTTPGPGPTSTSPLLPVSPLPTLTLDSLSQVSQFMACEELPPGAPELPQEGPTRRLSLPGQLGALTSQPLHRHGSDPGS
Sequence of Vitamin D3 receptor (Homo sapiens) (P11473 whole entry, looked up): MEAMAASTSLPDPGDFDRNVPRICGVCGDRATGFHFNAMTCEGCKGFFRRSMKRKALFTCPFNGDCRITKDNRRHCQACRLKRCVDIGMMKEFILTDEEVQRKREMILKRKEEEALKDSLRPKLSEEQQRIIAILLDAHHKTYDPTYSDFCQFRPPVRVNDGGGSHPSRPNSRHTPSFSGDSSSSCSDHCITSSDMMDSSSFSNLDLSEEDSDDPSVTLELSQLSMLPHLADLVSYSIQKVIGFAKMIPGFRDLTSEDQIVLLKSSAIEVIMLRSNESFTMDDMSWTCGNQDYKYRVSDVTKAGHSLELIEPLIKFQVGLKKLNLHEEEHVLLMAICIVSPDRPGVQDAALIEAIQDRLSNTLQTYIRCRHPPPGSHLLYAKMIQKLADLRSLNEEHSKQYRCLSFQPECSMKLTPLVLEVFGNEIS
Sequence of Nuclear receptor ROR-gamma (Homo sapiens) (P51449 whole entry, looked up): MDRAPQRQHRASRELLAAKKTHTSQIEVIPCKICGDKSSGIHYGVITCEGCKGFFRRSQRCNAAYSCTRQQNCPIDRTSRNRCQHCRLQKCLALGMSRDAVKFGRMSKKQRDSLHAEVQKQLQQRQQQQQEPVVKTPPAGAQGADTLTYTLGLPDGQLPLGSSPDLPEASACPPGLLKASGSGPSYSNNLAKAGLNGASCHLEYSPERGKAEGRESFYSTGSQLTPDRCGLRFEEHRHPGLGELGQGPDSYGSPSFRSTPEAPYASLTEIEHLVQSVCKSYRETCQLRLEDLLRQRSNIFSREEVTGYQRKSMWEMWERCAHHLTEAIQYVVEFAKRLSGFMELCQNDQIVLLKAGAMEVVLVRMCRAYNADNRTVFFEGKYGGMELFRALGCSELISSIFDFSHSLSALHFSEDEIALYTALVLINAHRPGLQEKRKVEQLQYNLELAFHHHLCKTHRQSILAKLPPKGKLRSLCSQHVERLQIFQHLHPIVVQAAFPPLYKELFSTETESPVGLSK
Sequence of Peroxisome proliferator-activated receptor gamma (Homo sapiens) (P37231 whole entry, looked up): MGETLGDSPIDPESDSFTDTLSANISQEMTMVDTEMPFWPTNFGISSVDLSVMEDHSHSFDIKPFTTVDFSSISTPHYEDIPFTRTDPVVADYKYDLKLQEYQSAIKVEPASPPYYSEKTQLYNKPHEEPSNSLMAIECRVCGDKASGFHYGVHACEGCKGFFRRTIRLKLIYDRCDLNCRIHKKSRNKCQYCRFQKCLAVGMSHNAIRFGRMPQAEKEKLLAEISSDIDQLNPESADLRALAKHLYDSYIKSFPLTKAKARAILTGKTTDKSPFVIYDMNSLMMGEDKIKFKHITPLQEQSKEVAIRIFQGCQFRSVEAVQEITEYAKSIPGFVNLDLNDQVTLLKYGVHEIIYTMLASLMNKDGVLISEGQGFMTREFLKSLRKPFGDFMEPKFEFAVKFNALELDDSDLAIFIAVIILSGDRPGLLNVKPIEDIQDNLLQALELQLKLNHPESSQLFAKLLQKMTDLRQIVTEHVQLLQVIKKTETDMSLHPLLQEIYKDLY
Sequence of Nuclear receptor subfamily 1 group I member 2 (Rattus norvegicus) (Q9R1A7 whole entry, looked up): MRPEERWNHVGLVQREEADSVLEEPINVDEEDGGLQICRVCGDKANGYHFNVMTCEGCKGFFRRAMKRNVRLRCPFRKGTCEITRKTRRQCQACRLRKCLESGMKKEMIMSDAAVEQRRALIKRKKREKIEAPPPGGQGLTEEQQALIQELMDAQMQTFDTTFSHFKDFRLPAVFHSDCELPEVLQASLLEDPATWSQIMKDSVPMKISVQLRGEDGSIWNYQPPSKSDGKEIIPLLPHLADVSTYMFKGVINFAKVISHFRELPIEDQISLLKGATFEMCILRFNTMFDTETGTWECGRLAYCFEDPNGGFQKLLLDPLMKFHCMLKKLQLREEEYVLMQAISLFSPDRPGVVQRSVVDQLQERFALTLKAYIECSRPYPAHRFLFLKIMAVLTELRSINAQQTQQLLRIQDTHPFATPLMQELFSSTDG
Sequence of Thyroid hormone receptor beta (Homo sapiens) (P10828 whole entry, looked up): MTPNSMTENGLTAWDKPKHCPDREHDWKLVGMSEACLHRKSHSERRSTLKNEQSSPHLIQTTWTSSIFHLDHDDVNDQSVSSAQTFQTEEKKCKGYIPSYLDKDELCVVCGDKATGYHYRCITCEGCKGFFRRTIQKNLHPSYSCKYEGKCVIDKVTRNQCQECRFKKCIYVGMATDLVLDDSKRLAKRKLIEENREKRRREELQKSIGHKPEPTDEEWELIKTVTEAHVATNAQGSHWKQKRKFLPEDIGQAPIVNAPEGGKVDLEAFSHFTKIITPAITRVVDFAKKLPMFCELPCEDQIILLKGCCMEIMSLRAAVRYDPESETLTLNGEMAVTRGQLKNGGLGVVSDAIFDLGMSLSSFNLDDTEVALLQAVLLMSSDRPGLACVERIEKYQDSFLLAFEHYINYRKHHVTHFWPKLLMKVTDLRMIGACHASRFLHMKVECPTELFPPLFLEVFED

C=C(C)CCl
inactive: Potency [1] | Potency [2] | outcome [3] | outcome [4] | Potency [5] | Potency [6] | Potency [7] | Potency [8] | outcome [9] | outcome [10] | activity change % (negative = inhibition) [11] -0.864% | Potency [12] | Potency [13] | Potency [14] | outcome [15] | Potency [16] | max response [17] -2.48% | max response [18] -1.42% | outcome [19]

CCOP(=S)(OCC)SCCSCC
inactive: Potency [2] | outcome [3] | Potency [6] | Potency [7] | Potency [8] | outcome [9] | activity change % (negative = inhibition) [11] 6.91% and -9.69% | Potency [13] | Potency [14] | outcome [15] | Potency [16] | max response [17] -4.12% and 4.55% | max response [20] -9.57% and -7.92% | max response [18] 1.52% and -3.09%

O=[N+]([O-])CCO
inactive: Potency [2] | outcome [3] | Potency [5] | Potency [6] | Potency [8] | outcome [9] | activity change % (negative = inhibition) [11] 2.47% | Potency [12] | outcome [15] | Potency [16] | max response [17] -2% | max response [20] -4.92% | max response [18] 2.92% | outcome [19]

Oc1cc(Cl)cc(Cl)c1
inactive: Potency [1] | outcome [3] | outcome [4] | Potency [5] | Potency [6] | Potency [7] | Potency [8] | outcome [9] | outcome [10] | activity change % (negative = inhibition) [11] 11.4% | Potency [12] | outcome [15] | Potency [16] | max response [17] -11.3% | max response [20] 3.49% | max response [18] 0.776% | outcome [19]
active: Potency [13] 42.2 µM

CCOS(C)(=O)=O
inactive: Potency [2] | outcome [4] | Potency [5] | Potency [6] | Potency [7] | Potency [8] | outcome [9] | outcome [10] | activity change % (negative = inhibition) [11] -1.09% | Potency [12] | Potency [13] | Potency [14] | outcome [15] | Potency [16] | max response [17] -5.61% | max response [20] -14.8% | max response [18] 1.86% | outcome [19]

ClC(Cl)Br
inactive: Potency [2] | outcome [3] | outcome [4] | Potency [5] | Potency [6] | Potency [7] | Potency [8] | outcome [9] | outcome [10] | activity change % (negative = inhibition) [11] 9.06% | Potency [12] | Potency [13] | Potency [14] | outcome [15] | Potency [16] | max response [17] 9.16% | max response [20] 7.42% | max response [18] -4.5% | outcome [19]

C=CCCC#N
inactive: Potency [2] | outcome [3] | outcome [4] | Potency [5] | Potency [6] | Potency [7] | Potency [8] | outcome [9] | outcome [10] | activity change % (negative = inhibition) [11] 9.59% | Potency [12] | Potency [13] | Potency [14] | outcome [15] | Potency [16] | max response [20] -20.1% | max response [18] -6.54% | outcome [19]

Cc1ccccc1[N+](=O)[O-]
inactive: Potency [1] | Potency [2] | outcome [3] | outcome [4] | Potency [5] | Potency [6] | Potency [7] | Potency [8] | outcome [9] | outcome [10] | activity change % (negative = inhibition) [11] 6.46% | Potency [12] | outcome [15] | Potency [16] | max response [17] 11.5% | max response [18] -2.44% | outcome [19]

CNC(=O)O/N=C/C(C)(C)S(C)=O (stereo not drawn)
inactive: Potency [1] | outcome [3] | outcome [4] | Potency [5] | Potency [6] | Potency [7] | Potency [8] | outcome [9] | outcome [10] | activity change % (negative = inhibition) [11] 6.05% and 1.68% | Potency [12] | Potency [13] | Potency [14] | outcome [15] | Potency [16] | max response [17] 1.76% and 2.37% | max response [20] 0.711% and -4.36% | max response [18] 6.61% and 1.92% | outcome [19]

Cc1ccc([N+](=O)[O-])cc1
inactive: Potency [1] | Potency [2] | outcome [4] | Potency [5] | Potency [6] | Potency [7] | Potency [8] | outcome [9] | outcome [10] | activity change % (negative = inhibition) [11] 0.221% | Potency [12] | Potency [13] | Potency [14] | outcome [15] | Potency [16] | max response [17] -6.34% | max response [18] 3.32% | outcome [19]

O=C(Cl)c1ccccc1F
inactive: Potency [1] | Potency [2] | outcome [3] | outcome [4] | Potency [5] | Potency [6] | Potency [7] | Potency [8] | outcome [9] | outcome [10] | activity change % (negative = inhibition) [11] -5.22% | Potency [12] | Potency [13] | Potency [14] | outcome [15] | Potency [16] | max response [17] 6.36% | max response [20] -8.76% | max response [18] 4.78% | outcome [19]

CCOC(=O)CC(SP(=O)(OC)OC)C(=O)OCC (stereo not drawn)
inactive: Potency [1] | Potency [2] | outcome [3] | outcome [4] | Potency [6] | Potency [7] | outcome [9] | activity change % (negative = inhibition) [11] -9.27% and -19.3% | Potency [12] | Potency [13] | Potency [14] | outcome [15] | max response [17] 0.403% and 18.9% | max response [20] -12.5% and -3.42% | max response [18] -7.84% and -3.31% | outcome [19]

C=C(Cl)CSC(=S)N(CC)CC
active: Potency [12] 39.8 µM
inactive: Potency [2] | outcome [3] | outcome [4] | Potency [6] | Potency [7] | Potency [8] | outcome [9] | outcome [10] | activity change % (negative = inhibition) [11] 0.68% | Potency [13] | Potency [14] | outcome [15] | Potency [16] | max response [17] -13% | max response [20] 5.22% | max response [18] 1.65% | outcome [19]
